# Values joined by “and” are separate entries in the source; they are usually repeats but may differ in a detail not shown here. Equal values may be shown once. Inconclusive results are not listed. A call without a number means that no potency is given here. Active and inactive are the calls of the source. Unless noted, calls follow the shape of the dose curve; as a rule, active = well fitted curve in the direction sought with a large enough effect in the repeat runs; inconclusive = weak or mixed curves; inactive = no such curve, though single readings can be large; an effect the other way counts as inactive or inconclusive.
# Tested on: not listed separately
# Assay: Caspase-3/7 induction in HepG2 cells by small molecules, qHTS cell viability counter screen (AID 1346981); also: nearly all actives have a fitted effect of over 30% in size; also: potency is read from the fitted curve at half-maximal effect
# Conditions: CellTiter-Fluor fluorescence, 17 h; series mostly up to 92.4 µM
# In short: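 After a 5-hr attachment period at 37 C and 5% CO2, wild-type HepG2 cells received compounds in DMSO. Sixteen hours later CellTiter-Fluor was dispensed and the fluorescent signal quantified after a further hour.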
SMILES,Potency,"activity change, negative = cytotoxicity"
C=C(Cl)Cl,inactive,–
CCOC(=O)c1cn2nc(OP(=S)(OCC)OCC)cc2nc1C,inactive,–
O=C(O)C(F)(F)C(F)(F)C(F)(F)C(F)(F)C(F)(F)F,inactive,–
O=C(O)c1ccc(=O)[nH]c1,inactive,–
O=C(O)C(Cl)(Cl)Br,inactive,–
Cc1nc2ccccc2c(=O)n1-c1ccccc1Cl,26.7 µM (active),–
CC(=O)NNc1ccccc1,inactive,–
CC(Oc1cc(Cl)c(Cl)cc1Cl)C(=O)O (stereo not drawn),inactive,–
C=CC(C)(CCC=C(C)C)OC(=O)c1ccccc1N (stereo not drawn),inactive,–
COc1cc(CC(C)N)c(OC)cc1Br (stereo not drawn),inactive,–
O=C(CCl)CCl,inactive,–
CCCCC(CC)COC(=O)c1c(Br)c(Br)c(Br)c(Br)c1C(=O)OCC(CC)CCCC (stereo not drawn),inactive,–
O=P(OCC(Br)CBr)(OCC(Br)CBr)OCC(Br)CBr (stereo not drawn),inactive,–
O=C(Cl)OCCOCCOC(=O)Cl,inactive,–
Cc1ncc(C[n+]2csc(CCO)c2C)c(N)n1,inactive,–
N#CC(C#N)=Cc1ccc(O)c(O)c1,inactive,–
COc1ccc2c(c1OC)C(=O)O[C@H]2[C@@H]1c2cc3c(cc2CCN1C)OCO3,11.9 µM (active),–
CC(C)(C)N(NC(=O)c1ccc(Cl)cc1)C(=O)c1ccccc1,12.1 µM (active),–

SMILES,Potency,"activity change, negative = cytotoxicity"
NCCc1cc(O)c(O)cc1O,inactive,–
COc1cc(C[C@@H](C)N)c(OC)cc1Br,inactive,–
C[C@H]1[C@@H]2Cc3ccc(O)cc3[C@@]1(C)CCN2C,inactive,–
O=[N+]([O-])/C=C/c1ccccc1,31.1 µM (active) and 61.1 µM (active),–
CNC(=O)Oc1cccc(N=CN(C)C)c1,inactive,–
O=[N+]([O-])c1cc(Cl)c(Cl)cc1Cl,inactive,–
CCOC(C(=O)OCCN(C)C)(c1ccccc1)c1ccccc1,inactive,–
CCCCCCCCCCCC[N+](C)(C)CCOc1ccccc1,61.1 µM (active),–
COC(=O)Cc1ccccc1,inactive,–
O=C(N[C@H]1CN2CCC1CC2)c1ccc2c(c1)OCCO2,inactive,–
CCCCC#N,inactive,–
ClCc1ccccc1Cl,inactive,–
CC(C)(C#N)C(C)(C)C#N,inactive,–
Nc1c(Br)cc(Br)c2c1C(=O)c1ccccc1C2=O,–,-8.94% [at 19 µM] (inactive)
C=CCOC(=O)C(C)(C)OC(=O)c1cc(-n2c(=O)cc(C(F)(F)F)n(C)c2=O)ccc1Cl,inactive,–
CC(CC(C(N)=O)(c1ccccc1)c1ccccc1)N(C)C (stereo not drawn),inactive,–
O=C(NCNC(=O)NC1C(=O)NC(=O)N1CO)NC1C(=O)NC(=O)N1CO (stereo not drawn),inactive,–

# Molecular target: Nuclear receptor subfamily 1 group I member 2 (Homo sapiens) (UniProt O75469)
# Assay: Human pregnane X receptor (PXR) small molecule agonists, qHTS assay (AID 1346982); also: nearly all actives have a fitted effect of over 35% in size; also: potency is read from the fitted curve at half-maximal effect
# Conditions: PXR-Luc HepG2, CYP3A4 luciferase reporter, 24 h; series mostly up to 92.4 µM
# In short: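 Tox21 qHTS; PXR-Luc HepG2; compounds pinned from DMSO; 24 hr, 37 C; ONE-Glo luciferase detection, 30 min room temperature.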
# Nuclear receptor subfamily 1 group I member 2 (Homo sapiens), sequence (O75469 whole entry, looked up): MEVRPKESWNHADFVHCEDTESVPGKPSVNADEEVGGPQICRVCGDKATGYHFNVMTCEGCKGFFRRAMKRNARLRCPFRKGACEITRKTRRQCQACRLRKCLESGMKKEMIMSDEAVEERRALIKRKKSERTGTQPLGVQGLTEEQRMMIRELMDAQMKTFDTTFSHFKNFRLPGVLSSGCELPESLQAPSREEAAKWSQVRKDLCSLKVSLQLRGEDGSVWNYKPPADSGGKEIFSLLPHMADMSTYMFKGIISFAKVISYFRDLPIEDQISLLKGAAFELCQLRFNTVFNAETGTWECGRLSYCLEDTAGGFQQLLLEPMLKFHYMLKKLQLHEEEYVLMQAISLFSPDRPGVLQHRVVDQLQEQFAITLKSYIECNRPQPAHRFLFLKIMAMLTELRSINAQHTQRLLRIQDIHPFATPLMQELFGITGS
SMILES,Potency,activation
C=C(Cl)Cl,58 µM (active),–
CCOC(=O)c1cn2nc(OP(=S)(OCC)OCC)cc2nc1C,30.6 µM (active),–
O=C(O)c1ccc(=O)[nH]c1,inactive,–
Cc1nc2ccccc2c(=O)n1-c1ccccc1Cl,21.2 µM (active),–
N#CC(C#N)=C(C#N)C#N,inactive,–
O=P(OCC(Br)CBr)(OCC(Br)CBr)OCC(Br)CBr (stereo not drawn),55.2 µM (active) and 51.7 µM (active),–
O=C(Cl)OCCOCCOC(=O)Cl,inactive,–
N#CC(C#N)=Cc1ccc(O)c(O)c1,inactive,–
NCCc1cc(O)c(O)cc1O,inactive,–
C[Si](Cn1cncn1)(c1ccc(F)cc1)c1ccc(F)cc1,31.6 µM (active) and 15.4 µM (active),–
COc1cc(C[C@@H](C)N)c(OC)cc1Br,inactive,–
C[C@H]1[C@@H]2Cc3ccc(O)cc3[C@@]1(C)CCN2C,inactive,–
CC(C)(C#N)C(C)(C)C#N,inactive,–
COc1ccc(C(=O)c2c(C)n(CCN3CCOCC3)c3ccccc23)cc1,9.44 µM (active),–
Nc1c(Br)cc(Br)c2c1C(=O)c1ccccc1C2=O,–,3.29% [at 19 µM] (inactive)
C=CCOC(=O)C(C)(C)OC(=O)c1cc(-n2c(=O)cc(C(F)(F)F)n(C)c2=O)ccc1Cl,4.24 µM (active),–
CC(C)(C)NCC(O)c1cc(Cl)c(N)c(C(F)(F)F)c1 (stereo not drawn),inactive,–

# Molecular target: Nuclear receptor subfamily 1 group I member 2 (Rattus norvegicus) (UniProt Q9R1A7)
# Assay: Rat pregnane X receptor (rPXR) activation by small molecules, qHTS assay (AID 1346983); also: nearly all actives have a fitted effect of over 20% in size
# Conditions: rPXR luciferase reporter cells, One-Glo luminescence, 24 h; active compounds read high
# In short: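 Cell-based rPXR activation assay: rPXR cells, 2,000 per well, rested 5hr at 37 C, then exposed to compounds in DMSO for 24 hr at 37 C. Luciferase activity read by One-Glo luminescence after 30 min at room temperature.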
# Nuclear receptor subfamily 1 group I member 2 (Rattus norvegicus), sequence (Q9R1A7 whole entry, looked up): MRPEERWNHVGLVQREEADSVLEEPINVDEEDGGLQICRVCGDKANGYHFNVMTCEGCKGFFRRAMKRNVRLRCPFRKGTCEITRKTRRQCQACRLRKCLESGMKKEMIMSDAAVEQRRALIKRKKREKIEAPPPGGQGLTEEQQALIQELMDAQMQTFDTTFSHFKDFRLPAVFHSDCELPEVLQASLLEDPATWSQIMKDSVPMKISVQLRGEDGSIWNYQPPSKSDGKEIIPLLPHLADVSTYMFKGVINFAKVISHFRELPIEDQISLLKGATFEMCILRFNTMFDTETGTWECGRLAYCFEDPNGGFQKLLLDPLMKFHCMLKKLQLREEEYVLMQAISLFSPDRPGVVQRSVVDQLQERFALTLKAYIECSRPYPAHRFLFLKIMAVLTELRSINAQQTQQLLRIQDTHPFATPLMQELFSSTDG
row,SMILES,max activation
1,NCCc1cc(O)c(O)cc1O,-4.9% (inactive)
2,CCCCCCCCCCCC[N+](C)(C)CCOc1ccccc1,-6.32% (inactive)
3,COc1ccc(C(=O)c2c(C)n(CCN3CCOCC3)c3ccccc23)cc1,9.34% (inactive)
4,CC(C)(C)NCC(O)c1cc(Cl)c(N)c(C(F)(F)F)c1 (stereo not drawn),8.47% (inactive)

# Molecular target: Nuclear receptor subfamily 1 group I member 2 (Homo sapiens) (UniProt O75469)
# Assay: CYP3A4 induction through human pregnane X receptor (PXR) by small molecules, qHTS assay (AID 1346984); also: nearly all actives have a fitted effect of over 40% in size
# Conditions: DPX-2 HepG2 PXR, CYP3A4-luciferin luminescence, 24 h; series mostly up to 46.1 µM
# In short: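 Cells (DPX-2; HepG2 with PXR element plus CYP3A4-promoter luciferase) settled 5hr, then were treated 24hr at 37C. A 3hr, 3uM-final Luciferin-IPA step preceded luminescence measurement with One-Glo.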
row,SMILES,outcome
1,NCCc1cc(O)c(O)cc1O,inactive
2,COc1ccc(C(=O)c2c(C)n(CCN3CCOCC3)c3ccccc23)cc1,inactive
3,CC(C)(C)NCC(O)c1cc(Cl)c(N)c(C(F)(F)F)c1 (stereo not drawn),inactive

# Molecular target: Nuclear receptor subfamily 1 group I member 2 (Homo sapiens) (UniProt O75469)
# Assay: Human pregnane X receptor (PXR) activation by small molecules, qHTS assay (AID 1346985); also: nearly all actives have a fitted effect of over 40% in size; also: potency is read from the fitted curve at half-maximal effect
# Conditions: DPX-2 HepG2 CYP3A4-luciferase, 24 h; series mostly up to 38.3 µM
# In short: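 DPX-2 cells (HepG2 co-transfected with a PXR response element and a CYP3A4-promoter luciferase construct) were seeded at 2,000 per well, rested 5 hr at 37C, then exposed to DMSO-dissolved compounds for 24 hr. Activation was read as luciferase luminescence.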
row,SMILES,Potency
1,NCCc1cc(O)c(O)cc1O,inactive
2,COc1ccc(C(=O)c2c(C)n(CCN3CCOCC3)c3ccccc23)cc1,14.1 µM (active)
3,CC(C)(C)NCC(O)c1cc(Cl)c(N)c(C(F)(F)F)c1 (stereo not drawn),inactive

# Molecular target: Acetylcholinesterase (Homo sapiens) (UniProt P22303)
# Assay: Acetylcholinesterase (AChE) small molecule antagonists: colormetric cell-based qHTS assay (AID 1347395; calls by dose curve; also: nearly all actives have a fitted effect of over 30% in size; also: potency is read from the fitted curve at half-maximal effect)
# Conditions: SH-SY5Y cells AChE activity, colorimetric (Ellman); series mostly up to 115 µM
# In short: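 SH-SY5Y cells, plated overnight at 37 C, were exposed to compounds for 30 min at 37 C and 5% CO2. Acetylthiocholine plus DTNB was then added, and thiocholine from endogenous AChE was quantified colorimetrically after 90 min at 37 C.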
# Acetylcholinesterase (Homo sapiens), sequence (P22303 whole entry, looked up): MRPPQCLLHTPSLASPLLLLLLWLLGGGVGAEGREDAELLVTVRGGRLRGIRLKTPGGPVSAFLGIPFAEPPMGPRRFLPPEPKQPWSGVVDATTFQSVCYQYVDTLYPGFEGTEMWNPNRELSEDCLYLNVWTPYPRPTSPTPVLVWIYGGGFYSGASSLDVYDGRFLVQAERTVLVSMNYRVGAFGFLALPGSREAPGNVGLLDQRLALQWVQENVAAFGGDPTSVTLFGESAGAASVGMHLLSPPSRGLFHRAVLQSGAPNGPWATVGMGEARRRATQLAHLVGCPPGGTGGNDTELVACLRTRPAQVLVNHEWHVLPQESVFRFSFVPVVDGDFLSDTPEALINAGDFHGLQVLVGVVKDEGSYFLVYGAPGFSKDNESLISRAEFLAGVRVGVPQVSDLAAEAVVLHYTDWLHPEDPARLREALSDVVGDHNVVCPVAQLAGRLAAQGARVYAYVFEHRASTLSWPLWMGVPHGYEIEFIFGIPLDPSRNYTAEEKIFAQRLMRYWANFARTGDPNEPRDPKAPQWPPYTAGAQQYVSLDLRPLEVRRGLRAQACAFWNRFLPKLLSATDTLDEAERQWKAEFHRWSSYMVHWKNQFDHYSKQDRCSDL
SMILES,Potency,"activity, negative = inhibition"
C=C(Cl)Cl,inactive,–
CCOC(=O)c1cn2nc(OP(=S)(OCC)OCC)cc2nc1C,35.6 µM (active),–
O=C(O)c1ccc(=O)[nH]c1,inactive,–
O=C(O)C(Cl)(Cl)Br,inactive,–
Cc1nc2ccccc2c(=O)n1-c1ccccc1Cl,inactive,–
CC(Oc1cc(Cl)c(Cl)cc1Cl)C(=O)O (stereo not drawn),inactive,–
N#CC(C#N)=C(C#N)C#N,inactive,–
COc1cc(CC(C)N)c(OC)cc1Br (stereo not drawn),inactive,–
O=C(CCl)CCl,inactive,–
CCCCC(CC)COC(=O)c1c(Br)c(Br)c(Br)c(Br)c1C(=O)OCC(CC)CCCC (stereo not drawn),inactive,–
O=P(OCC(Br)CBr)(OCC(Br)CBr)OCC(Br)CBr (stereo not drawn),inactive,–
O=C(Cl)OCCOCCOC(=O)Cl,inactive,–
N#CC(C#N)=Cc1ccc(O)c(O)c1,inactive,–
CC(C)(C)N(NC(=O)c1ccc(Cl)cc1)C(=O)c1ccccc1,inactive,–
NCCc1cc(O)c(O)cc1O,inactive,–
C[Si](Cn1cncn1)(c1ccc(F)cc1)c1ccc(F)cc1,inactive,–

SMILES,Potency,"activity, negative = inhibition"
COc1cc(C[C@@H](C)N)c(OC)cc1Br,inactive,–
C[C@H]1[C@@H]2Cc3ccc(O)cc3[C@@]1(C)CCN2C,15.2 µM (active),–
CNC(=O)Oc1cccc(N=CN(C)C)c1,3.99 µM (active),–
O=[N+]([O-])c1cc(Cl)c(Cl)cc1Cl,inactive,–
CCOC(C(=O)OCCN(C)C)(c1ccccc1)c1ccccc1,inactive,–
CCCCCCCCCCCC[N+](C)(C)CCOc1ccccc1,inactive,–
COC(=O)Cc1ccccc1,inactive,–
CCCCC#N,inactive,–
ClCc1ccccc1Cl,inactive,–
CC(C)(C#N)C(C)(C)C#N,inactive,–
COc1ccc(C(=O)c2c(C)n(CCN3CCOCC3)c3ccccc23)cc1,inactive,–
Nc1c(Br)cc(Br)c2c1C(=O)c1ccccc1C2=O,–,1.8% [at 23.6 µM] (inactive)
C=CCOC(=O)C(C)(C)OC(=O)c1cc(-n2c(=O)cc(C(F)(F)F)n(C)c2=O)ccc1Cl,inactive,–
CC(CC(C(N)=O)(c1ccccc1)c1ccccc1)N(C)C (stereo not drawn),inactive,–
CC(C)(C)NCC(O)c1cc(Cl)c(N)c(C(F)(F)F)c1 (stereo not drawn),inactive,–

# Reference: PubChem BioAssay (Tox21)
